Results as given in PubChem BioAssay (NCATS).
Inconclusive results are not listed. The source made the active and inactive calls. Calls follow the shape of the dose curve; as a rule, active = well fitted curve in the direction sought with a large enough effect; inconclusive = small, poorly fitted or top-dose-only effect, or another doubt; inactive = no such curve, though single readings can be large; an effect the other way counts as inactive or inconclusive.

Experiments:
KB-3-1 = experiment: Cytotoxic Profiling of Annotated Libraries Using Quantitative High-Throughput Screening (AID 1296008); details: Five cell lines viability, CellTiter-Glo ATP luminescence, 48-72 h; max response: active compounds read low; also: nearly all actives have a fitted effect of over 60% in size; as to max response: % is scaled to controls: 0 for no effect and ±100 for the full control effect
In short: (§1)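 Cells exposed to compounds for 48 or 72 hr at 37 degrees Celsius. Viability read as ATP-coupled luminescence with CellTiter-Glo after 10 min at room temperature.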

NIH3T3 [1] = experiment: as above; details: Five cell lines viability, CellTiter-Glo ATP luminescence, 48-72 h; max response: active compounds read low
In short: as §1

CRL-7250 = normal cell line; experiment: qHTS assay to identify novel small-molecules to repurpose for Merkel cell carcinoma treatment (AID 1296009); details: MCC and control cell lines, CellTiter-Glo viability, 72 h; at 44.8 µM (top of the series) unless noted; also: nearly all actives have a fitted effect of over 60% in size
In short: (§2)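 CellTiter-Glo luminescence after 72 hr compound exposure at 37 degree celsius gave cell viability. Libraries NPC and MIPE were run as 8- and 11-point dose responses; RLUs normalized to DMSO (negative) and no-cell (cytotoxicity) controls.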

HEK293T [2] = experiment: as above; details: MCC and control cell lines, CellTiter-Glo viability, 72 h; at 44.8 µM (top of the series) unless noted
In short: as §2

C33A = experiment: Primary qHTS to identify gynecologic anti-cancer compounds using libraries of approved drugs and bioactive compounds (AID 1345084); details: Gynecologic cancer cell panel viability, ATPlite luminescence, 48 h; series mostly up to 57.5 µM; also: % is scaled to controls: 0 for no effect and ±100 for the full control effect; nearly all actives have a fitted effect of over 55% in size
In short: (§3)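 ATP-based viability (ATPlite), 1,000 cells/well, 16 h pre-incubation, 48 h compound at 37 C, 5% CO2, 15 min RT before read.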

CASKI = experiment: as above; details: Gynecologic cancer cell panel viability, ATPlite luminescence, 48 h; series mostly up to 57.5 µM
In short: as §3

Es-2 = experiment: as above; details: Gynecologic cancer cell panel viability, ATPlite luminescence, 48 h; series mostly up to 57.5 µM
In short: as §3

HeLa = experiment: as above; details: Gynecologic cancer cell panel viability, ATPlite luminescence, 48 h; series mostly up to 57.5 µM
In short: as §3

Hek293T [3] = experiment: as above; details: Gynecologic cancer cell panel viability, ATPlite luminescence, 48 h, control line for the selectivity index; series mostly up to 57.5 µM
In short: as §3

JEG-3 = experiment: as above; details: Gynecologic cancer cell panel viability, ATPlite luminescence, 48 h; series mostly up to 57.5 µM
In short: as §3

OV90 = experiment: as above; details: Gynecologic cancer cell panel viability, ATPlite luminescence, 48 h; series mostly up to 57.5 µM
In short: as §3

HACAT = experiment: qHTS assay to identify novel small-molecules to repurpose for Merkel cell carcinoma treatment (AID 1296009); details: MCC and control cell lines, CellTiter-Glo viability, 72 h; at 44.8 µM (top of the series) unless noted; also: nearly all actives have a fitted effect of over 60% in size
In short: as §2

NIH3T3 [4] = experiment: as above; details: MCC and control cell lines, CellTiter-Glo viability, 72 h; at 44.8 µM (top of the series) unless noted
In short: as §2

CAOV3 = experiment: Primary qHTS to identify gynecologic anti-cancer compounds using libraries of approved drugs and bioactive compounds (AID 1345084); details: Gynecologic cancer cell panel viability, ATPlite luminescence, 48 h; series mostly up to 57.5 µM; also: % is scaled to controls: 0 for no effect and ±100 for the full control effect; nearly all actives have a fitted effect of over 55% in size
In short: as §3

CCc1c(C(=O)C(N)=O)c2c(OCC(=O)OC)cccc2n1Cc1ccccc1
inactive: outcome (KB-3-1) | max response (NIH3T3 [1]) -0.844% | outcome (CRL-7250) | outcome (HEK293T [2]) | Potency (C33A) | Potency (CASKI) | Potency (Es-2) | Potency (HeLa) | Potency (Hek293T [3]) | Potency (JEG-3) | Potency (OV90)

C[C@@H]1C(=O)O[C@H]2[C@H](O)[C@@]34[C@@H]5OC(=O)[C@@]3(O[C@@H]3OC(=O)[C@@H](O)[C@@]34[C@H](C(C)(C)C)[C@H]5O)[C@@]12O
inactive: outcome (KB-3-1) | outcome (NIH3T3 [1]) | outcome (HACAT) inactive [at 17.4 µM] | outcome (NIH3T3 [4]) inactive [at 17.4 µM] | Potency (C33A) | Potency (CAOV3) | Potency (CASKI) | Potency (Es-2) | Potency (HeLa) | Potency (Hek293T [3]) | Potency (JEG-3) | Potency (OV90)

C1=C2CCCN[C@H]2[C@@H]2C[C@H]1[C@H]1CCCCN1C2
inactive: outcome (KB-3-1) | outcome (NIH3T3 [1]) | outcome (CRL-7250) | outcome (NIH3T3 [4]) | Potency (C33A) | Potency (CAOV3) | Potency (CASKI) | Potency (Es-2) | Potency (HeLa) | Potency (Hek293T [3]) | Potency (JEG-3) | Potency (OV90)

COC1CC(O[C@H]2CC[C@@]3(C)C(=CCC4C3C(O)[C@@H](O)[C@]3(C)[C@@H](C(C)=O)CC[C@]43O)C2)OC(C)C1OC1CC(OC)C(OC2OC(C)C(O)C(O)C2O)C(C)O1 (some centres not stated)
inactive: outcome (KB-3-1) | outcome (NIH3T3 [1]) | outcome (HACAT) inactive [at 9.27 µM] | outcome (HEK293T [2]) inactive [at 9.27 µM] | outcome (NIH3T3 [4]) inactive [at 9.27 µM] | activity change, negative = cytotoxicity (C33A) -3.17% [at 11.6 µM] | activity change, negative = cytotoxicity (CAOV3) -3.8% [at 11.6 µM] | activity change, negative = cytotoxicity (CASKI) -11.2% [at 11.6 µM] | activity change, negative = cytotoxicity (Es-2) -3.8% [at 11.6 µM] | activity change, negative = cytotoxicity (HeLa) -11.4% [at 11.6 µM] | activity change, negative = cytotoxicity (Hek293T [3]) -2.86% [at 11.6 µM] | activity change, negative = cytotoxicity (JEG-3) -1.29% [at 11.6 µM] | activity change, negative = cytotoxicity (OV90) -0.104% [at 11.6 µM]

CCCN1CCO[C@H]2c3cc(O)ccc3OC[C@@H]21
inactive: outcome (KB-3-1) | outcome (NIH3T3 [1]) | outcome (CRL-7250) | outcome (HEK293T [2]) | outcome (NIH3T3 [4]) | Potency (C33A) | Potency (CAOV3) | Potency (CASKI) | Potency (Es-2) | Potency (HeLa) | Potency (Hek293T [3]) | Potency (JEG-3) | Potency (OV90)

CCC(C)(C#N)O[C@@H]1O[C@H](CO)[C@@H](O)[C@H](O)[C@H]1O (some centres not stated)
inactive: outcome (KB-3-1) | outcome (NIH3T3 [1]) | outcome (HACAT) | outcome (HEK293T [2]) | outcome (NIH3T3 [4]) | Potency (C33A) | Potency (CAOV3) | Potency (CASKI) | Potency (Es-2) | Potency (HeLa) | Potency (Hek293T [3]) | Potency (JEG-3) | Potency (OV90)

CCCCCOc1cc2c(cc1-c1cc(/C=C/C(=O)O)ccc1O)C(C)(C)CCC2(C)C
inactive: outcome (KB-3-1) | max response (NIH3T3 [1]) -4.13% | outcome (HACAT) | outcome (HEK293T [2]) | Potency (C33A) | Potency (CAOV3) | Potency (CASKI) | Potency (Es-2) | Potency (HeLa) | Potency (Hek293T [3]) | Potency (JEG-3) | Potency (OV90)

C=C1[C@@H]2CC[C@@]3(C)[C@H](c4ccoc4)OC(=O)C[C@]13O[C@H]1CC(=O)C(C)(C)[C@H](C(OC(C)=O)C(=O)OC)[C@]12C (some centres not stated)
inactive: max response (KB-3-1) -6.59% | max response (NIH3T3 [1]) -2.92% | outcome (CRL-7250) inactive [at 17.4 µM] | outcome (HACAT) inactive [at 17.4 µM] | Potency (C33A) | Potency (CASKI) | Potency (Es-2) | Potency (HeLa) | Potency (Hek293T [3]) | Potency (JEG-3) | Potency (OV90)

COC1=CC(=O)O[C@@H](/C=C/c2ccccc2)C1
inactive: outcome (KB-3-1) | outcome (NIH3T3 [1]) | outcome (HACAT) | outcome (NIH3T3 [4]) | Potency (C33A) | Potency (CAOV3) | Potency (CASKI) | Potency (Es-2) | Potency (HeLa) | Potency (Hek293T [3]) | Potency (JEG-3)

CC1C/C=C/C(O)C(O)CC/C=C/c2cc(O)cc(O)c2C(=O)O1 (configuration not stated)
inactive: max response (KB-3-1) 0.529% | max response (NIH3T3 [1]) 3.47% | outcome (CRL-7250) | outcome (HEK293T [2]) | Potency (C33A) | Potency (CASKI) | Potency (Es-2) | Potency (HeLa) | Potency (Hek293T [3]) | Potency (JEG-3) | Potency (OV90)

Cc1c(Cl)cccc1S(=O)(=O)Nc1nc(CC(=O)N2CCN(C)CC2)cs1
inactive: outcome (KB-3-1) | outcome (NIH3T3 [1]) | outcome (HACAT) | outcome (NIH3T3 [4]) | Potency (C33A) | Potency (CAOV3) | Potency (CASKI) | Potency (Es-2) | Potency (HeLa) | Potency (Hek293T [3]) | Potency (JEG-3) | Potency (OV90)

C=CC(C)(O)CC/C=C(\C)C(=O)O[C@H]1[C@H](O)[C@@H](CO)O[C@@H](OC(=O)[C@]23CCC(C)(C)CC2C2=CCC4[C@@]5(C)CC[C@H](O[C@@H]6O[C@H](CO[C@@H]7OC[C@H](O)[C@H](O)[C@H]7O[C@@H]7OC[C@@H](O)[C@H](O)[C@H]7O)[C@@H](O)[C@H](O)[C@H]6O)C(C)(C)C5CC[C@@]4(C)[C@]2(C)CC3)[C@@H]1OC1OC(C)C(O[C@@H]2OC[C@@H](O)[C@H](O[C@@H]3OC[C@@H](O)[C@H](O)[C@H]3O)[C@H]2O)C(O)C1O (some centres not stated)
inactive: max response (KB-3-1) -0.269% | outcome (NIH3T3 [1]) | outcome (HACAT) inactive [at 9.27 µM] | outcome (NIH3T3 [4]) inactive [at 9.27 µM] | activity change, negative = cytotoxicity (C33A) 2.58% [at 6.55 µM] | activity change, negative = cytotoxicity (CASKI) -11.5% [at 6.55 µM] | activity change, negative = cytotoxicity (Es-2) 0.692% [at 6.55 µM] | activity change, negative = cytotoxicity (HeLa) 7.46% [at 6.55 µM] | activity change, negative = cytotoxicity (Hek293T [3]) 2.18% [at 6.55 µM] | activity change, negative = cytotoxicity (JEG-3) -17.2% [at 6.55 µM] | activity change, negative = cytotoxicity (OV90) -3.63% [at 6.55 µM]
